The campaign covered roughly 69,000 compounds. About 8,600 (12%) showed an effect of 50% or more. The sample holds strong results, similar compounds and a random draw of the others, so the mix is not that of the screen.

The subject of the assay is Plasmodium berghei. As to the kind of experiment: Screen against P. berghei liver stage (PbLuc), transformed with Luciferase, at 10uM. It counts as functional, HepG2. To be noted: tested at 10 uM.
Consider `Cc1ccc(C(=O)N2CCCC(c3cc(C(F)(F)F)[nH]n3)C2)o1` (centres undefined), for which the INHIBITION is reported as 54.4%.

Take `COc1ccc(CNCc2nnc3n2CC(C(F)(F)F)CC3)cc1` (centres undefined): the INHIBITION was 27.5%.

On to `O=C(c1ccccn1)N1C[C@H]2CC[C@@H](C1)N(C(=O)CCC1CCCC1)C2`, for which the INHIBITION was -36.6%.

Turning to `O=C(Nc1cc(C(F)(F)F)c[nH]c1=O)C1CCNCC1`, the INHIBITION amounted to 11.9%.

Regarding `CN(C)CCC1CN(C(=O)c2cccc3c2OCC3)CCO1` (centres undefined), the INHIBITION is given as -15.1%.

Turning to `CNCc1n[nH]c(=O)n1-c1ccccc1Oc1ccccc1`, the INHIBITION was found to be -107%.

As to `Cc1cc(C)n(C2CN(c3nc(-c4ccncc4)nc4c3CCC4)C2)n1`, the INHIBITION was 81.4%.

For the compound `COCCN1C(=O)C[C@H]2[C@H]1CCN2C(=O)c1ccc[nH]1`, the INHIBITION worked out at 26.3%.

In the case of `Fc1ccc(CN2CCC(c3n[nH]c4ncccc34)CC2)cc1F`, the INHIBITION is on record as 3.45%.

As for `c1ccc(-c2cc(CN3CCCC(Cn4cncn4)C3)on2)cc1` (centres undefined), the INHIBITION was determined as 11.6%.

As to `COc1ccc(C)c(NC(=O)NCc2cccc(N(C)C)n2)c1`, the INHIBITION is -35.2%.

Regarding `Cc1ccc2c(n1)N(C)CCN(C(=O)NC1CC1)C2`, the INHIBITION is on record as 1.28%.

Turning to `O=S(=O)(Cc1ccccc1)NCCc1nnc2n1CCC2`, the INHIBITION was 31.9%.

Turning to `O=C(c1ccc(-n2cccn2)c(F)c1)N1CCCN2CCCC2C1` (centres undefined), the INHIBITION is recorded as 49.1%.

`O=C1OCCC1N1CCN(c2ccccn2)CC1` (centres undefined): the INHIBITION amounted to 59.3%.

Take `Cc1nc(CSCCC(=O)NCCNC(=O)OC(C)(C)C)cs1`: the INHIBITION is given as -30.7%.

In the case of `c1ccc(CCCN2CCN(c3ccc4nncn4n3)CC2)cc1`, the INHIBITION came to 74.7%.

With `COc1cccc(CN2CCCC2c2cncc(Nc3nncs3)n2)c1` (centres undefined), the INHIBITION is -29.9%.

Regarding `CCn1nc(C)c(CCNC(=O)C2CCCN(C(N)=O)C2)c1C` (centres undefined), the INHIBITION is -8.11%.

As to `COc1cccc(CN2CCCC2c2ccc[nH]2)c1` (centres undefined), the INHIBITION amounted to 62.6%.

Turning to `Cc1cc(Br)oc1C(=O)N1CCN(CC(N)=O)CC1`, the INHIBITION came out at 20.9%.

On to `CN(C)CCN1CCCC12CCN(C(=O)c1ccoc1)CC2`, for which the INHIBITION is on record as -44.2%.

On to `Cc1nc(Nc2ccc(Cl)cn2)sc1C(=O)NC(C)C`, for which the INHIBITION is -86.5%.

Take `Clc1snnc1CN1CCCC(Cn2cncn2)C1` (centres undefined): the INHIBITION worked out at 62.1%.

In the case of `COc1cc2c(cc1CN1CCCCC1CN1CCOCC1)CCC2` (centres undefined), the INHIBITION is 13.9%.

Turning to `Cc1cc(C)cc(CCC(=O)N2CCN(c3cc(C)nc(N)n3)CC2)c1`, the INHIBITION worked out at 80.5%.

In the case of `CC1CCC(NC(=O)CNC2(c3ccc(Br)cc3)CCOCC2)CC1` (centres undefined), the INHIBITION is listed as 12.8%.

Take `CN1CCC(CCNC(=O)N2CCN(Cc3ccon3)CC2)CC1`: the INHIBITION is 23.5%.

In the case of `CN1C(=O)C2(CCN(CCO)C2)c2ccccc21` (centres undefined), the INHIBITION is 34.7%.

Consider `CO[C@H]1CCN(C(=O)c2ccc3[nH]nnc3c2)C[C@@]12CCCO2`, for which the INHIBITION was 5.34%.

`CCOCCN1CCN(Cc2nc(CC(C)C)no2)CC1`: the INHIBITION is 53.575%.

With `COCC1CN(Cc2sccc2C)Cc2nnn(CC3CC3)c21` (centres undefined), the INHIBITION is reported as -42.9%.

In the case of `Oc1cc(-c2cccs2)nc(C2CCCN(CC3=CCCOC3)C2)n1` (centres undefined), the INHIBITION is listed as 23.9%.

In the case of `Cc1cc(CNC(=O)N2CCN(c3nc(C)c(C)s3)CC2)no1`, the INHIBITION came to 42.6%.

With `CN1CCO[C@H]2CN(S(=O)(=O)c3ccc(C#N)cc3)C[C@H]21`, the INHIBITION turned out to be 5.63%.

With `Cc1cc(C(=O)N2CCCN(Cc3nccn3C(C)C)CC2)no1`, the INHIBITION stood at -6.35%.

In the case of `CC(C)N(C)CC(=O)N(C)C(c1cccc(F)c1)c1ccccn1` (centres undefined), the INHIBITION amounted to -55.4%.

As to `NC(=O)C1(c2cnccn2)CCCN1Cc1ccc(Cl)cc1` (centres undefined), the INHIBITION is given as -7.79%.

As to `CC(C)C(=O)NC1CCCN(C(=O)c2cc(Cl)ccc2O)C1` (centres undefined), the INHIBITION worked out at 18.2%.

Turning to `Cc1ncc(CN2CCOC(c3ccc(-c4cc[nH]n4)cn3)C2)s1` (centres undefined), the INHIBITION is on record as 19.6%.

Take `Cn1ccnc1NC[C@@H]1CCC[C@@H]2CN(CC3CC3)C[C@@H]21`: the INHIBITION is given as 76.3%.

As to `O=C(CCNC(=O)N1CCC(c2ccccc2)C1)N1CCCCC1` (centres undefined), the INHIBITION is -24.5%.

On to `Cc1c[nH]nc1C1CCN(C(=O)CC2CCCC2)C1` (centres undefined), for which the INHIBITION is given as -136%.

As to `COCCNC(=O)[C@@]12CCO[C@@H]1CCN(Cc1ccc(OC)cc1)C2`, the INHIBITION is 39.2%.

For `CC(NC(=O)CCn1cccn1)c1ccc(-n2ccnn2)cc1` (centres undefined), the INHIBITION came to 10%.

For the compound `COc1ccc(CN2CCCCC2Cn2nc(C)nc2C)cc1F` (centres undefined), the INHIBITION is -37.7%.

As for `COC(=O)c1ccc(N2CCN(C(=O)c3ccc(O)nc3)C(C)C2)cc1` (centres undefined), the INHIBITION came out at 2.97%.

In the case of `COCCN1C(=O)C[C@H]2[C@H]1CCN2Cc1ccc(OC)cc1`, the INHIBITION was found to be 16.5%.

Turning to `CC(=O)N[C@@H]1CN(C2CCN(c3cccc(C)c3C)CC2)C[C@H]1C(C)C`, the INHIBITION worked out at 66.1%.

As to `CCS(=O)(=O)NC1CCc2c(ccc(=O)n2CC2CC2)C1` (centres undefined), the INHIBITION came out at 35.7%.

On to `C=C(C)COc1ccc(C(=O)N(C)C(C)c2ccon2)cc1` (centres undefined), for which the INHIBITION was -1.38%.

Take `CCN1CCN(CCNC(=O)c2ccn(-c3ccc(F)cc3)n2)CC1`: the INHIBITION is reported as 60.2%.

Regarding `Oc1cccc(CN2CCN(c3nccc(CCC(F)(F)F)n3)CC2)c1`, the INHIBITION worked out at 74.7%.

`Cc1n[nH]c(C)c1NC(=O)CN1CCCC1Cn1cncn1` (centres undefined): the INHIBITION is given as 30%.

(Values after ChEMBL document CHEMBL4513216, “Probing the Open Global Health Chemical Diversity Library for Multistage-Active Starting Points for Next-Generation Antimalarials” (ACS Infect Dis, 2020).)
